# Laboratory results from PubChem BioAssay AID624206 (National Center for Advancing Translational Sciences (NCATS), 2012).
# Activity calls are given as the source filed them. Calls follow the shape of the dose curve; as a rule, active = well fitted curve in the direction sought with a large enough effect; inconclusive = small, poorly fitted or top-dose-only effect, or another doubt; inactive = no such curve, though single readings can be large or run the other way.
# Assay: Quantitative high throughput screen to test cell viability of anti-malarial compounds targeting the delayed death phenotype.
# Settings: HepG2 viability, CellTiter-Glo luminescence, 48 h
# Description: NIH Molecular Libraries Probe Production Network [MLPCN] NIH Chemical Genomics Center [NCGC] MLPCN Grant: R21 NS059500 Assay Provider: David Fidock and Eric Ekland, Columbia University The goal of this screen is to measuer the cytoxoxicity (against HepG2 cell line) of a set of anti-malarial compounds that target the delayed death pheonotype, by inhibiting the development of the apicoplast in the malarial parasite Plasmodium falciparum (described below) The biochemical processes that make this organelle essential for erythrocytic stage parasites are not well understood. However, antibiotics, such as azithromycin and tetracycline, which target the apicoplast translational machinery, have a potent antimalarial effect. […] We have developed a cell-based assay that measures parasite growth based on the expression of an integrated copy of a firefly luciferase reporter. To detect small molecules that cause this 'delayed death' phenotype, erythrocytes infected with the luciferase-expressing parasites were incubated with compounds for either one or two generations, corresponding to 48 and 96 hours, respectively. Compounds that inhibit parasite growth in the second generation, but not the first, should be enriched in antimalarials that target the apicoplast. Growth inhibition is detected by a decrease in luciferase activity
# Cells were plated at a density of 2000 cells/well/5uL in 1536 well white tissue culture plate with culture medium. Triplicate plates were prepared. Plates were incubated at 37C, 5% CO2 for 5 hours and then 23nL of compounds and positive control were transferred to the assay plates. Tetraoctylammonium bromide was added as a positive control. Plates were then incubated at 37C, 5% CO2 for 48 hours. 5 uL of CellTitler-Glo buffer was added to each well and then incubated for 30 min at room temperature. Luminescence was measured using ViewLux (1 second, slow, 2X).
row,SMILES,max response
1,COc1ccc(NC(=O)NC2CCCCCCC2)c(OC)c1,-2.67% (inactive)
2,CCOc1ccc(NC(=O)C[n+]2ccc(N(C)C)cc2)cc1,8.12% (inactive)
3,N#Cc1cccc(NC(=O)Cn2c3[n+](c4ccc(C(F)(F)F)cc42)CCCCC3)c1,14.7% (inactive)
4,COc1cccc(CN2CCN(c3nc4nonc4nc3N3CCCCC3)CC2=O)c1,15.7% (inactive)
5,CN(C)S(=O)(=O)c1cc(NC(=O)C2=COCCO2)ccc1Cl,13.5% (inactive)
6,O=C(CNC(=O)C1CCCCC1)OC(C(=O)c1ccccc1)c1ccccc1 (stereo not given),20.4% (inactive)
7,COc1ccc2cc3cc(C(=O)Nc4ccc5c(c4)OCO5)oc3nc2c1,-29.2% (inactive)
8,CC1=Nc2cc(C(=O)N3CCCC3)ccc2Sc2ccc(C)cc21,5.45% (inactive)
9,CC(C)C(=O)NCCSc1c[nH]c2ccccc12,-11.2% (inactive)
10,CCOc1ccc(S(=O)(=O)Nc2cc(S(=O)(=O)N(CC)CC)ccc2N2CCCC2)cc1,-26.9% (inactive)
11,COCCNC(=O)c1cccc(OC2CCN(Cc3cccc(SC)c3)CC2)c1,-0.53% (inactive)
12,COc1ccc(C(=O)N2CCN(S(=O)(=O)c3ccc(C)cc3C)CC2)cc1OC,-11.6% (inactive)
13,Cc1sc2nc[nH]c(=O)c2c1-c1ccc(Cl)cc1,3.87% (inactive)
14,CC(=O)NC[C@@H]1CN(c2ccc(N3CCOCC3)c(F)c2)C(=O)O1,12.4% (inactive)
15,COc1ccc(CNC(=O)C2CCC(CNS(=O)(=O)c3cccc4cccnc34)CC2)cc1 (stereo not given),4.48% (inactive)
16,Cc1ccc(-n2c(-c3ccc(Cl)cc3)c[n+]3c2CCC3)cc1,-10.3% (inactive)
17,COc1ccc(Nc2nnc(-c3ccc(C)cc3)c3ccccc23)cc1C(=O)N1CCCCC1,-6.06% (inactive)
18,O=C(c1ccc([N+](=O)[O-])cc1)n1nc(-c2ccccc2)nc1NCc1ccc(F)cc1,17.5% (inactive)
19,CCCCN(CCCNC(=O)c1ccc(CS(=O)(=O)c2ccc(OC)cc2)o1)Cc1ccccc1,-1.11% (inactive)
20,O=C(NCc1cccnc1)c1ccc(NS(=O)(=O)c2ccccc2)cc1,-0.715% (inactive)

row,SMILES,max response
1,CO[C@@H]1[C@@H](OC2OC(C)C(OC3CC(C)(O)C(OC(=O)CC(C)C)C(C)O3)C(N(C)C)C2O)[C@@H](CC=O)C[C@@H](C)C(=O)/C=C\C2O[C@H]2C[C@@H](C)OC(=O)C[C@H]1OC(C)=O (stereo not given in full),14.6% (inactive)
2,CCOC(=O)c1ccc2c(c1)n(CC)c(/C=C/N(C)c1ccccc1)[n+]2CC,-1.94% (inactive)
3,Cc1ccc(S(=O)(=O)Nc2ccc(C(=O)Nc3ccncc3)cc2)cc1,5.11% (inactive)
4,CCCCOc1ccc(N2C(N)=NC(N)=NC23CCCCC3)cc1,-12% (inactive)
5,CCC(=O)OC1C(N(C)C)CC(C)O[C@H]1O[C@H]1[C@H](C)[C@@H](O[C@H]2CC(OC)[C@@H](O)C(C)O2)[C@H](C)C(=O)O[C@@H](CC)[C@](C)(O)[C@@H](O)[C@H](C)C(=O)[C@@H](C)C[C@]1(C)O (stereo not given in full),10.5% (inactive)
6,CCc1nc(SCC(=O)Nc2ccc(N(C)C)cc2)n[nH]1,1.4% (inactive)
7,Cc1c(F)c(N2CCNC(C)C2)cc2c1c(=O)c(C(=O)O)cn2C1CC1 (stereo not given),12.4% (inactive)
8,Brc1cccc(OCCCCN2CCCCC2)c1,-6.02% (inactive)
9,CCCc1cc(=O)oc2cc(OC(C)C(=O)NCc3ccccn3)c(Cl)cc12 (stereo not given),11.2% (inactive)
10,O=C(Nc1ccccc1N1CCOCC1)c1cccc(S(=O)(=O)N2CCOCC2)c1,0.827% (inactive)
11,CCCCN(CCCNC(=O)C1CCN(C(=O)c2cc3sccc3n2C)CC1)Cc1ccccc1,0.234% (inactive)
12,c1csc(CNc2ncnc3nc[nH]c23)c1,12.9% (inactive)
13,CN(C)c1ccc(CN(C(=O)c2ccccc2Br)C2CCS(=O)(=O)C2)cc1 (stereo not given),14.8% (inactive)
14,COc1ccc(NC(=S)N2CCC(Cc3ccccc3)CC2)cc1OC,0.57% (inactive)
15,COc1ccccc1N1CCN(CCC(=O)Nc2ccc(F)cc2)CC1,6.7% (inactive)
16,COc1ccc2c(ccc[n+]2CC(=O)c2ccccc2)c1,5.11% (inactive)
17,O=C(CSc1ccc(-c2cccnc2)nn1)Nc1ccccc1C(F)(F)F,0.59% (inactive)
18,CO[C@H]1[C@H](O[C@H]2O[C@@H](C)[C@@H](O[C@@H]3C[C@](C)(O)[C@H](O)[C@H](C)O3)[C@@H](N(C)C)[C@@H]2O)[C@@H](CC=O)C[C@@H](C)[C@@H](O[C@H]2CC[C@H](N(C)C)[C@H](C)O2)/C=C\C=C/C[C@@H](C)OC(=O)C[C@H]1O,5.01% (inactive)
19,CCOc1ccc(C(=O)Nc2ccc(N3CCN(C)CC3)cc2)cc1,8.06% (inactive)
20,CCN(CC)C(=O)COc1coc(CN2CCN(c3cccc(Cl)c3)CC2)cc1=O,3.88% (inactive)
